PubChem BioAssay (EPA / NIEHS)
Results filed as inconclusive are left out. Calls of active or inactive are those of the source. Rule for the calls, unless noted: active = hit-call score of the fitted dose curve at least 0.9, where 1 is the maximum; inactive = score below 0.9.

How the values were obtained:
[1] = CCTE_Shafer_MEA_acute_LDH: CCTE's Lactate Dehydrogenase Assay for Cytotoxicity in the Neural Acute Assay, Shafer Lab (AID 2284086; active = hit-call score of the fitted dose curve at least 0.9, where 1 is the maximum;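 note: active means LDH release rises above DMSO vehicle level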)
How it was run: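 Medium from rat cortical neuron MEA cultures sampled right after the 40 min compound-exposure recording; released LDH measured by absorbance at 490 nm. Analyzed as signal gain relative to DMSO.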

[2] = CCTE_Shafer_MEA_dev_mutual_information_norm: CCTE's Neural Network Formation Assay for Mutual Information Normalization, Shafer Lab (AID 2284091)
How it was run: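 Primary rat cortical neurons on PEI-coated 48-well MEA plates, 1.5 x 10^5 cells/well, exposed from day 0 through day 12 with re-dosing at DIV 5 and 9. Mutual information between electrodes recorded days 5, 7, 9, 12; trapezoidal AUC, loss-of-signal fit versus DMSO.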

[3] = CCTE_Shafer_MEA_dev_correlation_coefficient_mean: CCTE's Neural Network Formation Assay for Mean Correlation Coefficient, Shafer Lab (AID 2284093)
How it was run: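 Spontaneous activity recorded on days 5, 7, 9 and 12 post-plating; pairwise spike correlations are averaged across active electrodes and collapsed to an area-under-curve. Rat cortical cultures are dosed from plating through 12 days, with compound renewed at media changes.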

[4] = IUF_NPC1b_proliferation_BrdU_72hr: Leibniz Research Institute for Environmental Medicine (IUF) 72-hour Neural Progenitor Cell Bromodeoxyuridine (BrdU) Proliferation Assay (NPC1b) (AID 2284207)
How it was run: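 BrdU luminescence ELISA quantified DNA synthesis over the last 16 h of a 72 h exposure, fitted against DMSO. Primary hNPC spheres from gestational week 16-19 cortex grown with EGF/FGF at 37C, pH 7.2-7.6.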

[5] = IUF_NPC1a_proliferation_area_72hr: Leibniz Research Institute for Environmental Medicine (IUF) 72-hour Neural Progenitor Cell Proliferation Area Assay (NPC1a) (AID 2284208)
How it was run: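 Single 0.25–0.35 mm human fetal neural progenitor spheres in proliferation medium with EGF and FGF, exposed 72 h from plating without renewal at 37C, pH 7.2-7.6. Sphere area growth measured by automated phase-contrast imaging, relative to DMSO.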

[6] = IUF_NPC1_viability_72hr: Viability Assessment at 72 hours in the Leibniz Research Institute for Environmental Medicine (IUF) Neural Progenitor Cell Proliferation Assay (NPC1) (AID 2284209)
How it was run: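 Single spheres (0.25-0.35 mm) of human fetal cortex-derived neural progenitor cells were grown in proliferation medium with EGF and FGF at 37C and 5% CO2. They were exposed for 72 h without renewal, and viability was read by alamar blue resorufin fluorescence.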

[7] = CCTE_Mundy_HCI_Cortical_Synap_Neur_Matur_NeuriteSpotCountPerNeuriteLength: CCTE's Synaptogenesis and Neurite Maturation Assay in rat cortical cells for Neurite Spot Count per Neurite Length, Mundy Lab (AID 2284210)
How it was run: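 Rat primary cortical cultures, AraC added at DIV 5 to suppress glia; chemical exposure from DIV 7 to DIV 12. Fixed cells stained for MAP2 and synaptophysin plus Hoechst; synaptophysin puncta per neurite length quantified by high-content imaging, relative to DMSO.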

[8] = CCTE_Mundy_HCI_Cortical_NOG_NeuriteLength: CCTE's Neurite Outgrowth Assay in rat cortical cells for Neurite Length, Mundy Lab (AID 2284213)
How it was run: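 Neurite length was read by high-content imaging of βIII-tubulin-labelled neurites in rat primary cortical cultures. Activity was fitted relative to DMSO.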

[9] = CCTE_Mundy_HCI_Cortical_Synap_Neur_Matur_NeuriteLength: CCTE's Synaptogenesis and Neurite Maturation Assay in rat cortical cells for Neurite Length, Mundy Lab (AID 2284214)
How it was run: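 Rat primary cortical cultures, AraC added DIV 5, dosed DIV 7 through DIV 12 […]. Fixed, MAP2/synaptophysin immunostained with Hoechst; neurite length by high-content imaging, fitted in positive direction versus DMSO.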

[10] = CCTE_Mundy_HCI_Cortical_Synap_Neur_Matur_NeuriteSpotCountPerNeuron: CCTE's Synaptogenesis and Neurite Maturation Assay in rat cortical cells for Neurite Spot Count per Neuron Count, Mundy Lab (AID 2284215)
How it was run: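 Rat primary cortical cultures given AraC at DIV 5, dosed from DIV 7 to DIV 12 with media change. Fixed, stained for MAP2, synaptophysin and Hoechst; neurite-associated synaptophysin puncta per neuron quantified by high-content imaging versus DMSO.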

[11] = CCTE_Mundy_HCI_hN2_NOG_NeuriteCount: CCTE's Neurite Outgrowth Assay in human hN2 cells for Neurite Count, Mundy Lab (AID 2284219; active = hit-call score of the fitted dose curve at least 0.9, where 1 is the maximum)
How it was run: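 In this morphology assay, hNP1-derived neurons received test chemical 2 h post-plating and were fixed two days later in warm paraformaldehyde/sucrose containing Hoechst 33342. Neurites, labelled by rabbit anti-βIII-tubulin (1:800) and Alexa Fluor-488 (1:500), were counted automatically.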

[12] = CCTE_Mundy_HCI_hN2_NOG_NeuriteLength: CCTE's Neurite Outgrowth Assay in human hN2 cells for Neurite Length, Mundy Lab (AID 2284220; active = hit-call score of the fitted dose curve at least 0.9, where 1 is the maximum)
How it was run: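 Read-out is neurite length from high-content imaging of βIII-tubulin/Alexa Fluor-488-labelled neurons, referenced to DMSO controls.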

[13] = CCTE_Mundy_HCI_Cortical_Synap_Neur_Matur_CellBodySpotCount: CCTE's Synaptogenesis and Neurite Maturation Assay in rat cortical cells for Cell Body Spot Count, Mundy Lab (AID 2284223)
How it was run: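 Primary rat cortical cultures, AraC added at DIV 5; dosed DIV 7 through DIV 12 […]. Fixed, stained for MAP2 and synaptophysin with Hoechst; cell body-associated synaptophysin puncta per neuron counted by high-content imaging, loss vs DMSO.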

[14] = CCTE_Mundy_HCI_hNP1_Pro_ResponderAvgInten: CCTE's Proliferation Assay in human neuroprogenitor cells, Mundy Lab (AID 2284224; active = hit-call score of the fitted dose curve at least 0.9, where 1 is the maximum;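 note: human neural progenitor cells hNP1 derived from WA09 embryonic stem cells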)
How it was run: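 Proliferation read as average intensity of BrdU-positive cells, imaged at 26.25 h post-dosing: chemical exposure started after 40–44 h culture, BrdU during final 4 h, paraformaldehyde fixation. Positive-direction fit relative to DMSO.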

[15] = CCTE_Mundy_HCI_Cortical_NOG_NeuronCount: CCTE's Neurite Outgrowth Assay in rat cortical cells for Neuron Count, Mundy Lab (AID 2284236; active = hit-call score of the fitted dose curve at least 0.9, where 1 is the maximum;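 note: neurons counted by imaging betaIII-tubulin and Hoechst stained cortical cells; cells exposed to compound for about 48 hours before fixation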)
How it was run: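 Read-out: neuron number by high-content imaging of betaIII-tubulin (Alexa Fluor-488) and Hoechst-labelled rat primary cortical cells.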

[16] = CCTE_Mundy_HCI_hNP1_Casp3_7: CCTE's Caspase-Glo 3/7 Assay in human neuroprogenitor cells for Apoptosis, Mundy Lab (AID 2284240)
How it was run: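 Luminescent caspase-3/7 readout, 26.5 h post-dose, in human neural progenitor cells from WA09 embryonic stem cells. Cells grew 40–44 h at 37 °C, 5% CO2 before chemical addition. Activity analysed as signal increase over DMSO baseline.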

[17] = IUF_NPC2c_oligodendrocyte_migration_120hr: Leibniz Research Institute for Environmental Medicine (IUF) 120-hour Neural Progenitor Cell Migration Assay for Oligodendrocyte Migration (NPC2c) (AID 2284297);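 note: O4-positive oligodendrocyte migration distance divided by radial glia migration distance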
How it was run: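 Human fetal neural progenitor spheres (0.3 mm) are plated on poly-D-lysine/laminin in N2 differentiation medium and exposed for 120 h, with half-medium renewal at day 3. Oligodendrocyte (O4+) migration distance comes from ICC imaging, normalised to radial glia migration.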

[18] = IUF_NPC2a_radial_glia_migration_120hr: Leibniz Research Institute for Environmental Medicine (IUF) 120-hour Neural Progenitor Cell Migration Assay for Radial Glia Migration (NPC2a) (AID 2284298)
How it was run: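 Human fetal-cortex neural progenitor spheres (0.3 mm) plated on poly-D-lysine/laminin in N2 differentiation medium, exposed 120 h at 37C with half-medium renewal at day 3. Radial glia migration distance (um) measured from Hoechst-stained nuclei images; DMSO baseline.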

[19] = IUF_NPC2a_radial_glia_migration_72hr: Leibniz Research Institute for Environmental Medicine (IUF) 72-hour Neural Progenitor Cell Migration Assay for Radial Glia Migration (NPC2a) (AID 2284299)
How it was run: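 Human fetal neural progenitor spheres (0.3 mm) plated on poly-D-lysine/laminin in N2 differentiation medium and exposed from day 0 at 7 concentrations; radial glia migration distance from sphere edge measured at 72 h on brightfield images, mean of four directions, vs DMSO.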

[20] = IUF_NPC2b_neuronal_migration_120hr: Leibniz Research Institute for Environmental Medicine (IUF) 120-hour Neural Progenitor Cell Migration Assay for Neuron Migration (NPC2b) (AID 2284300)
How it was run: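 0.3 mm hNPC spheres on poly-D-lysine/laminin in N2 differentiation medium exposed 120 h, half-medium refresh day 3; 7 concentrations, DMSO max 0.1%. Neuron (TUBB3) distance from sphere core by ICC imaging, normalised to radial glia migration.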

[21] = IUF_NPC3_neuronal_differentiation_120hr: Leibniz Research Institute for Environmental Medicine (IUF) 120-hour Neuronal Differentiation Assay (NPC3) (AID 2284301)
How it was run: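 Human fetal (GW 16-19) neural progenitor spheres (0.3 mm) plated on poly-D-lysine/laminin in N2 differentiation medium, exposed 120 h at 37C with half-medium renewal day 3; 7 concentrations. TUBB3+ cells as % of Hoechst nuclei, CNN-identified; DMSO baseline.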

[22] = IUF_NPC4_neurite_length_120hr: Leibniz Research Institute for Environmental Medicine (IUF) 120-hour Neuronal Morphology Assay for Neurite Length (NPC4) (AID 2284302)
How it was run: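 Human fetal neural progenitor spheres (0.3 mm) plated on poly-D-lysine/laminin in N2 differentiation medium, exposed from day 0 for 120 h with half-medium refresh at day 3, 37C. Mean neurite length (um) of TUBB3-positive neurons from skeletonized immunostaining images; DMSO ≤0.1%.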

[23] = IUF_NPC5_oligodendrocyte_differentiation_120hr: Leibniz Research Institute for Environmental Medicine (IUF) 120-hour Oligodendrocyte Differentiation Assay (NPC5) (AID 2284304; active = hit-call score of the fitted dose curve at least 0.9, where 1 is the maximum;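 note: primary human fetal neural progenitor spheres plated to migrate and differentiate; share of O4-positive cells among Hoechst nuclei found by CNN image analysis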)
How it was run: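 Human fetal neural progenitor spheres (0.3 mm) plated on poly-D-lysine/laminin in N2 differentiation medium and exposed for 120 h at 7 concentrations, with half-medium renewal at day 3. O4-positive cells identified by CNN, expressed as percent of Hoechst nuclei.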

[24] = IUF_NPC2-5_cytotoxicity_72hr: Cytotoxicity Assessment at 72 hours in the Leibniz Research Institute for Environmental Medicine (IUF) Neural Progenitor Cell Migration and Differentiation Assay for Cytotoxicity (NPC2-5) (AID 2284306; active = hit-call score of the fitted dose curve at least 0.9, where 1 is the maximum;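 note: LDH release into supernatant measured by resorufin fluorescence marking membrane damage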)
How it was run: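 Human fetal primary neural progenitor spheres (0.3 mm) plated on poly-D-lysine/laminin in N2 differentiation medium, exposed from day 0 at 37C. LDH-dependent resazurin-to-resorufin fluorescence in supernatant at 72 h; 7 concentrations, DMSO at most 0.1%.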

[25] = IUF_NPC2-5_cytotoxicity_120hr: Cytotoxicity Assessment at 120 hours in the Leibniz Research Institute for Environmental Medicine (IUF) Neural Progenitor Cell Migration and Differentiation Assay (NPC2-5) (AID 2284307; active = hit-call score of the fitted dose curve at least 0.9, where 1 is the maximum)
How it was run: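 Human fetal (GW 16-19) neural progenitor spheres (0.3 mm) plated on poly-D-lysine/laminin in N2 differentiation medium, exposed 120 h with half-medium renewal at day 3; 7 concentrations plus solvent control, DMSO ≤0.1%. LDH release in supernatant read by resorufin fluorescence.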

[26] = IUF_NPC2-5_cell_number_120hr: Cell Number Assessment at 120 hours in the Leibniz Research Institute for Environmental Medicine (IUF) Neural Progenitor Cell Migration and Differentiation Assay (NPC2-5) (AID 2284308);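 note: count of Hoechst-stained nuclei in migration zone around plated human neural progenitor spheres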
How it was run: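 Human fetal neural progenitor spheres (0.3 mm) plated on poly-D-lysine/laminin in N2 differentiation medium, exposed five days across 7 concentrations with half-medium refresh at day 3. Hoechst-positive nuclei counted in migration area at 120 h, relative to DMSO.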

[27] = IUF_NPC2-5_viability_120hr: Viability Assessment at 120 hours in the Leibniz Research Institute for Environmental Medicine (IUF) Neural Progenitor Cell Migration and Differentiation Assay (NPC2-5) (AID 2284312)
How it was run: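 Human fetal neural progenitor spheres (0.3 mm) plated on poly-D-lysine/laminin in N2 differentiation medium, exposed 120 h with half-medium refresh at day 3. Viability by alamar blue resazurin fluorescence; 7 concentrations, DMSO max 0.1%.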

[28] = IUF_NPC1_cytotoxicity_72hr: Cytotoxicity Assessment at 72 hours in the Leibniz Research Institute for Environmental Medicine (IUF) Neural Progenitor Cell Proliferation Assay (NPC1) (AID 2284332; active = hit-call score of the fitted dose curve at least 0.9, where 1 is the maximum;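 note: rising LDH signal means more cytotoxicity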)
How it was run: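 Human fetal neural progenitor spheres (0.3 mm) in EGF/FGF proliferation medium, 37C, exposed 72 h without renewal. LDH release in supernatant read by resorufin fluorescence; gain of signal scored relative to dynamic range.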

Measured: outcome

CC1(C)S[C@@H]2[C@H](NC(=O)[C@H](N)c3ccc(O)cc3)C(=O)N2[C@H]1C(=O)O
inactive: all assays above
